Only some compounds are listed: those with a hit (about 1.8% of all), similar ones and a draw of the others.
TrxR1 substrate – qHTS Assay for Substrates of Mammalian Selenoprotein Thioredoxin Reductase 1 (TrxR1): qHTS; Potency, µM (doses to about 114 µM), without a hit: at the top dose activity change, negative = substrate turnover; purified TrxR1 substrate turnover, NADPH consumption readout; 390,000 tested, 0.01% active; AID 588456, 2011; Thioredoxin reductase 1, cytoplasmic (Rattus norvegicus), O89049; note: nearly all actives have a fitted effect of over 50% in size
Target sequence (O89049 whole entry, looked up): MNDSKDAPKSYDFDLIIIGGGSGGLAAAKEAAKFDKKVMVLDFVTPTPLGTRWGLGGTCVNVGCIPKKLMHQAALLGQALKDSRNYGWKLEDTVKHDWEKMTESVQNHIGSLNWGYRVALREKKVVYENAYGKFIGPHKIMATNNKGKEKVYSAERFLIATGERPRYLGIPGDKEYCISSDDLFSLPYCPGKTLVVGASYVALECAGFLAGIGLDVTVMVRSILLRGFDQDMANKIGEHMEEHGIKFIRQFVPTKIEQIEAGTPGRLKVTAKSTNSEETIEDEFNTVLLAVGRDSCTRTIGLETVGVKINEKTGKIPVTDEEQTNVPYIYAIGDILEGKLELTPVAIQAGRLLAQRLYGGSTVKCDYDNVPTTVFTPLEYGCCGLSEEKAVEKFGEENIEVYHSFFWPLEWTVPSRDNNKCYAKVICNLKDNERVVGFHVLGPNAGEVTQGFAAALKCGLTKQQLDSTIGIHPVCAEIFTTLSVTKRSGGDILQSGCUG
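Rat TrxR1, dispensed at 90 nM, was prereduced with 400 uM NADPH (final) for 5 min at ~22 deg C, then incubated with compound 15 min before 400 uM selenite. A first-read NADPH fluorescence drop versus no-compound background flagged substrates.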
TrxR1 inh – qHTS Assay for Inhibitors of Mammalian Selenoprotein Thioredoxin Reductase 1 (TrxR1): qHTS | recombinant rTrxR1, NADPH fluorescence consumption, selenite substrate | Potency, µM (highest dose often 114 µM), without a hit: at the top dose activity change, negative = inhibition, actives largely listed as inhibitors | Thioredoxin reductase 1, cytoplasmic (Rattus norvegicus), O89049 | 390,000 tested, 1% active; note: nearly all actives have a fitted effect of over 65% in size
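Rat TrxR1 (90 nM in the dispensed reagent) was pre-reduced with 400 uM NADPH for 5 min at room temperature, then incubated with compound for 15 min. After 400 uM selenite was added, NADPH fluorescence (Ex 340/Em 450 nm) was followed for 8 min.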
GCN5L2 inh – qHTS Assay for Inhibitors of GCN5L2; GCN5L2 HAT assay, ThioGlo1 CoA-SH fluorescence; Potency, µM (titrated, usually from 58.9 µM), for the others: at the top dose activity change, negative = inhibition, actives largely listed as inhibitors; 390,000 tested, 0.21% active
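Titration-based screen in which CoA formation is detected via maleimide probe ThioGlo1 (50uM) turning fluorescent on thiol reaction; substrates H3(1-25) 75uM and acetyl-CoA 70uM, GCN5L2 20nM, 20 min incubation at room temperature.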
VDR inh – Inhibitors of the vitamin D receptor (VDR): qHTS; Vitamin D3 receptor (Homo sapiens), P11473; VDR-SRC2-3 peptide fluorescence polarization, 2 h; Potency, µM, inactives show max response, negative = inhibition, hits mostly inhibitors; 400,000 tested, 0.93% active
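Compounds are added to VDR with labelled SRC2-3 coactivator peptide and held 2 h at room temperature. Inhibition of the VDR–peptide interaction is then read as a change in fluorescence polarization.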
The depositor's hits bear a star; ? = inconclusive; · = not tested or not shown; [ ] = remark or other dose. Calls come from the whole dose curve; as a rule, active = well fitted curve in the direction sought with a large enough effect; inconclusive = small, poorly fitted or top-dose-only effect, or another doubt; inactive = no such curve, though single readings can be large; an effect the other way counts as inactive or inconclusive. % is set by controls: 0 for no effect and ±100 for the full control effect; potency is the fitted concentration of half-maximal effect.

SMILES | TrxR1 substrate | TrxR1 inh | GCN5L2 inh | VDR inh
O=C(Nc1cc(Cl)cc(Cl)c1)c1cnn2c1NC(=C1CC1)C=C2C(F)F | 7% | 35% | · | ·
CN1CCN(c2ccc(NC(=S)NC(=O)/C=C/c3ccco3)cc2)CC1 | -8% | -22% | -9% | -12%
Cc1ccc(C)c(S(=O)(=O)Nc2cc(SCC(=O)O)c(O)c3ccccc23)c1 | -17% | ? | 65% | 22µM*
O=Cc1cc2c3c(c1)CCCN3CCC2 | -5% | -17% | · | ·
O=c1[nH]c(-c2ccc(-c3cccc(Cl)c3)o2)nc2ccccc12 | 13% | 50µM* | ? | -18%
CCN(CC)c1ccc(C=Nc2ccc(C)cc2)c(O)c1 | -11% | -10% | -13% | -1%
COc1ccc(Oc2ncc3nc(-c4cn(C)c5ccccc45)c(=O)n(CCC#N)c3n2)cc1 | · | · | -23% | 13%
O=C(c1ccc(S(=O)(=O)Cc2ccccc2Cl)c([N+](=O)[O-])c1)N1CCOCC1 | 4% | 14µM* | -4% | -4%
O=C1CN(C(=O)COC(=O)/C=C/c2ccco2)c2ccccc2N1 | 4%[57.1 µM] | -23% | -7% | -9%
O=C(COC(=O)Cc1ccc(F)cc1)NCc1ccco1 | 3% | -1% | -1% | 1%
CCCN(CCC)c1ccc(/C=C/c2ccnc3ccccc23)cc1 | -6% | 26% | · | ·
O=C(/C=C/c1ccc2c(c1)OCO2)c1ccccn1 | 4% | -10% | -9% | 79µM*
C=C1NN(Cc2ccc(OC)cc2)C(=O)N1c1ccccc1 | 4% | 18% | · | ·
CN(C)CC(CCC(CN(C)C)C(=O)c1ccccc1)C(=O)c1ccccc1 (configuration not stated) | 4%[57.1 µM] | 2.8µM* | -10% | 45µM*
CCOC(=O)c1c(NC(=O)c2cc(C)on2)sc(C)c1C | 3% | 3% | -15% | 79µM*
O=C(COc1ccccc1C(=O)Nc1ccccc1)Nc1cccc(Br)c1 | 2% | 20% | · | ·
COc1cc(/C=C(\C#N)C(=O)NC2CCCCC2C)ccc1OS(=O)(=O)c1ccc(C)cc1 (configuration not stated) | 3% | ? | -13% | 79µM*
Cn1c(=O)[nH]c(=O)c2c1nc([N+](=O)[O-])n2Cc1ccccc1 | -4% | 6.3µM* | -11% | ?
O=Cc1ccc(Sc2nnc(-c3ccccc3)o2)c([N+](=O)[O-])c1 | 10% | 5µM* | -12% | 79µM*
O=C(Cc1ccc(OCc2ccccn2)cc1)NO | -2% | 3% | · | ·
COC(=O)C(C)N1C(=O)S/C(=C\c2ccc(-c3ccc(C(=O)O)cc3C)o2)C1=O (configuration not stated) | 1% | ? | -4% | 22µM*
O=C(c1ccc(F)cc1)N1c2nc(-c3ccco3)nn2C2(CCCCC2)[C@@H]2CCCC[C@@H]21 | 1% | ? | -8% | 8%
Cc1ccc(-n2c(N)c(C(N)=O)sc2=S)cc1 | -8% | ? | ? | 71µM*
COc1cc(C(C2C(=O)CC(C)(C)CC2=O)C2C(=O)CC(C)(C)CC2=O)cc(OC)c1OC | 10%[57.1 µM] | ? | -2% | ?
CCN(CC)c1ccc(/C=N/Nc2cccc(C)c2)c(O)c1 | -18% | 22µM* | -11% | ?
Nc1ccc(S(=O)(=O)c2cc(O)c3ccccc3c2O)cc1 | -10% | 2.8µM* | · | ?
Cn1cccc1C(=O)N1CCC2(CCN(C(=O)Nc3ccccc3)CC2)CC1 | · | · | 6% | 8%
CN(C)c1ccc(N2C(=O)CC(Sc3ccccc3C(=O)O)C2=O)cc1 (configuration not stated) | -9% | 79µM* | -7% | -12%
N[C@@H](Cc1ccc(O)cc1)C(=O)NO | 15% | 16% | · | ·
CCCc1nc(N)sc1C(=O)OCC | 6%[57.1 µM] | 11%[57.1 µM] | 0.89µM* | -6%
